# Key:
# Test in all cases: DAPPL (digital affinity profiling via proximity ligation, sequencing); 10 mM Tris-HCl pH 7.5, 50 mM NaCl, 1 mM DTT, 4% glycerol, room temperature, 30 min; GST-TFs on glutathione beads, 16-mer random dsDNA library, 0.1% formaldehyde crosslink after washing; high values mean tight binding
# FLI1 = target: T1, FLI1 (Homo sapiens, UniProt Q01543 1-452); conditions: protein: recombinant; tags: N-terminal GST; dsDNA, one strand shown
# T1 sequence: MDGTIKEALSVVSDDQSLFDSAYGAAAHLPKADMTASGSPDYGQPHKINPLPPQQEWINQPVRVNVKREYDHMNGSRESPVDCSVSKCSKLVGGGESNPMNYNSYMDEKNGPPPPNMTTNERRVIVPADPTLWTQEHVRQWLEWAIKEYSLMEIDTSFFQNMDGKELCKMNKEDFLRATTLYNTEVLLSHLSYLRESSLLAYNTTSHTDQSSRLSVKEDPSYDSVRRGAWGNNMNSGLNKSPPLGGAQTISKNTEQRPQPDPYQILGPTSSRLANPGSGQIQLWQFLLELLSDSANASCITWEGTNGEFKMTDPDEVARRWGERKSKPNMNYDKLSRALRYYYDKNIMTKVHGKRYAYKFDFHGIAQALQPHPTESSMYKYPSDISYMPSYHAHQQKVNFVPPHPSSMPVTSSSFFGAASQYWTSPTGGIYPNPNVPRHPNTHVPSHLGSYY
# How it was run: (§1)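 After expression in yeast as GST fusions, human transcription factors were bound to glutathione beads, DNA-barcoded and mixed with a tag-only sample. The pools were incubated with 200 nmole of a 16-mer random double-stranded DNA library in Tris/NaCl/DTT/glycerol buffer (30 min, room temperature), washed and crosslinked with 0.1% formaldehyde. Proximity ligation with BsaI/T4 ligase ran for 1 h at 37 °C, before PCR amplification and sequencing on an Illumina NextSeq500. Binding signal is a hexamer's read frequency for a factor divided by its frequency for the tag-only sample.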
# ELK1 = target: T2, ELK1 (Homo sapiens, UniProt P19419 1-428); conditions: protein: recombinant; tags: N-terminal GST; dsDNA, one strand shown
# T2 sequence: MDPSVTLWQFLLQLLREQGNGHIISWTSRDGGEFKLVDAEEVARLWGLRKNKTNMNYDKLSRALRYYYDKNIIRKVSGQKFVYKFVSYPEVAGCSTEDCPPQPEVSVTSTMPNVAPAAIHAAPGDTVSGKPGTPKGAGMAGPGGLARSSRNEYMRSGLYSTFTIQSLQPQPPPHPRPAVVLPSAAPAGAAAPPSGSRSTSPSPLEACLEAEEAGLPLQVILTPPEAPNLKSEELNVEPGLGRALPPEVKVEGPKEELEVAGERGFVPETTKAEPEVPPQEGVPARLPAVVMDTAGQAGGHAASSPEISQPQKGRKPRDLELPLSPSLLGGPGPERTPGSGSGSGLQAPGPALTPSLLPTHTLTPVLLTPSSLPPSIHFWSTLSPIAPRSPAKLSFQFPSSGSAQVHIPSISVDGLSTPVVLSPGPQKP
# How it was run: as §1
# GABPA = target: T3, GABPA (Homo sapiens, UniProt Q06546 1-454); conditions: protein: recombinant; tags: N-terminal GST; dsDNA, one strand shown
# T3 sequence: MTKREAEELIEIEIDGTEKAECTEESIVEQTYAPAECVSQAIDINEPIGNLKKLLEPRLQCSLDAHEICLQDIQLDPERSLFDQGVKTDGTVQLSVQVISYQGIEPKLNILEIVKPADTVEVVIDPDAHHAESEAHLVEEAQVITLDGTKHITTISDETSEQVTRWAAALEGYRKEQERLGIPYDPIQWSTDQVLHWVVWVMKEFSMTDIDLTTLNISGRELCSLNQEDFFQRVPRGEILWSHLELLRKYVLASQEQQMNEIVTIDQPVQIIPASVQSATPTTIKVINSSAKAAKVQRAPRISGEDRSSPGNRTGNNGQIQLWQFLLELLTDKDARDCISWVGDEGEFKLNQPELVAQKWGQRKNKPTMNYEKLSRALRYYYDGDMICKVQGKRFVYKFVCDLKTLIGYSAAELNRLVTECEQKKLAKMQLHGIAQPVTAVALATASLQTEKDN
# How it was run: as §1
# ERG = target: T4, ERG (Homo sapiens, UniProt P11308 1-479); conditions: protein: recombinant; tags: N-terminal GST; dsDNA, one strand shown
# T4 sequence: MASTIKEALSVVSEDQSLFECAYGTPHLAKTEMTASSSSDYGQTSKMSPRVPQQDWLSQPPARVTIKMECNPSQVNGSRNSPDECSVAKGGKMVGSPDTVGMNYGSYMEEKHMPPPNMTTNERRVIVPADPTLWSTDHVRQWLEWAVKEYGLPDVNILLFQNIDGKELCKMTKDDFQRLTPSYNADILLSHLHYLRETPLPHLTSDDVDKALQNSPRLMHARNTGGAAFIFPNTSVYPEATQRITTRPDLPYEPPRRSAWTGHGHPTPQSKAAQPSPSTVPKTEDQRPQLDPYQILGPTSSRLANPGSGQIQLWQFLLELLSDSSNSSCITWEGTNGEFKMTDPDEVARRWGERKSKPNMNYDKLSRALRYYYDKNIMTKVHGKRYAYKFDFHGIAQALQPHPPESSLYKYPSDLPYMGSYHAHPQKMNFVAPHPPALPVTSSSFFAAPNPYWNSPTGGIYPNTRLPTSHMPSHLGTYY
# How it was run: as §1
# ELF1 = ELF1 (Homo sapiens, UniProt P32519 1-619); conditions: protein: recombinant; tags: N-terminal GST; dsDNA, one strand shown
# ELF1, sequence (P32519 whole entry): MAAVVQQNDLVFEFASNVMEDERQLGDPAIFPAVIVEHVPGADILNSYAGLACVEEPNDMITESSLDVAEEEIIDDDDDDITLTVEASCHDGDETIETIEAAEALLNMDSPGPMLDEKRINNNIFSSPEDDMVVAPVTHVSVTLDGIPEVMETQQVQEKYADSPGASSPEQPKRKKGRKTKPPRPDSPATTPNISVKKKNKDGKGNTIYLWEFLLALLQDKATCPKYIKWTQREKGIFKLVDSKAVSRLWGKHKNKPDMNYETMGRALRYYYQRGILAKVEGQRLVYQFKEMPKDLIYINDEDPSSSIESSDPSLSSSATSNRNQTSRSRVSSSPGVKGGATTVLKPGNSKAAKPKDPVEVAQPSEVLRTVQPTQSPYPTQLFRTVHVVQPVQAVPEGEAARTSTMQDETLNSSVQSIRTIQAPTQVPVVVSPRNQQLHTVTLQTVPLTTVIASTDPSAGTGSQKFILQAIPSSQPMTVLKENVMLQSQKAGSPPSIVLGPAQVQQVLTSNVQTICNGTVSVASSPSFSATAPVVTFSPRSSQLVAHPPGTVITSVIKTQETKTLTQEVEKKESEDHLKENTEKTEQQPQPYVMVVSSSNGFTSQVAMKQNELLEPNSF
# How it was run: as §1
# EHF = target: T5, EHF (Homo sapiens, UniProt Q9NZC4 1-300); conditions: protein: recombinant; tags: N-terminal GST; dsDNA, one strand shown
# T5 sequence: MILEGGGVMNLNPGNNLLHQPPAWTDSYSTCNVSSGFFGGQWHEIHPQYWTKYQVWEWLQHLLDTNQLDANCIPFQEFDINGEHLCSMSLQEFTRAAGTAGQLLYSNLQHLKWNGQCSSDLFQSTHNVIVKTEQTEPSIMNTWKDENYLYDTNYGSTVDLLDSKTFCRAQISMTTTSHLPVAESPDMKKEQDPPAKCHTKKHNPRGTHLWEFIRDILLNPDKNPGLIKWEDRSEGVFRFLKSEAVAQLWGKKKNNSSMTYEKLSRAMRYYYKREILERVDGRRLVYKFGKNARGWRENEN
# How it was run: as §1
# SPI1 = SPI1 (Homo sapiens, UniProt P17947 1-270); conditions: protein: recombinant; tags: N-terminal GST; dsDNA, one strand shown
# How it was run: as §1
# SPIB = SPIB (Homo sapiens, UniProt Q01892 1-262); conditions: protein: recombinant; tags: N-terminal GST; dsDNA, one strand shown
# SPIB, sequence (Q01892 whole entry): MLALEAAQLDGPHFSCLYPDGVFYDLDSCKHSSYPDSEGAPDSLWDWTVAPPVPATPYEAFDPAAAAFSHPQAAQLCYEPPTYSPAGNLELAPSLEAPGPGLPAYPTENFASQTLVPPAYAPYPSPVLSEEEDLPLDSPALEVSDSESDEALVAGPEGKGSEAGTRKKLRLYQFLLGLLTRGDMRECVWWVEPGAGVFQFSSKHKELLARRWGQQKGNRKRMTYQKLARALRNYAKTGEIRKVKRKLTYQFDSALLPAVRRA
# How it was run: as §1
# ELK3 = target: T6, ELK3 (Homo sapiens, UniProt P41970 1-407); conditions: protein: recombinant; tags: N-terminal GST; dsDNA, one strand shown
# T6 sequence: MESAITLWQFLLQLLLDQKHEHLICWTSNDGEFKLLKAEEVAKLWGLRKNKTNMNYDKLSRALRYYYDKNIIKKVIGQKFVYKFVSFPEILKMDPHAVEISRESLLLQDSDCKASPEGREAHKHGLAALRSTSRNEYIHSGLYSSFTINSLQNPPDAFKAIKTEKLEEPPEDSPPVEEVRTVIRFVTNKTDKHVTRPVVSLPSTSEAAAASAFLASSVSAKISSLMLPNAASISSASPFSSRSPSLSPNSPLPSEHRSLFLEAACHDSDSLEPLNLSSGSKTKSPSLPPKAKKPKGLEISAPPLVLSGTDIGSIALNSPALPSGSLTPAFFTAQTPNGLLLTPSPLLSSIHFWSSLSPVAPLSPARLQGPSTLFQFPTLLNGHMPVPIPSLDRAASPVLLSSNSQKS
# How it was run: as §1
# FEV = target: T7, FEV (Homo sapiens, UniProt Q99581 1-238); conditions: protein: recombinant; tags: N-terminal GST; dsDNA, one strand shown
# T7 sequence: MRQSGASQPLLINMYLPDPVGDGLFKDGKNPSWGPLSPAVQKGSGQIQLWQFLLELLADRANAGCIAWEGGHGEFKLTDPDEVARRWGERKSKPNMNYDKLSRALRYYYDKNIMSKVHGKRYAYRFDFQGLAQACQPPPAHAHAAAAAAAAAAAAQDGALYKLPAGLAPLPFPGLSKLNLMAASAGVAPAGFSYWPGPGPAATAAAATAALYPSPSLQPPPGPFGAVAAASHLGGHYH
# How it was run: as §1
# ETV5 = ETV5 (Homo sapiens, UniProt P41161 1-510); conditions: protein: recombinant; tags: N-terminal GST; dsDNA, one strand shown
# ETV5, sequence (P41161 whole entry): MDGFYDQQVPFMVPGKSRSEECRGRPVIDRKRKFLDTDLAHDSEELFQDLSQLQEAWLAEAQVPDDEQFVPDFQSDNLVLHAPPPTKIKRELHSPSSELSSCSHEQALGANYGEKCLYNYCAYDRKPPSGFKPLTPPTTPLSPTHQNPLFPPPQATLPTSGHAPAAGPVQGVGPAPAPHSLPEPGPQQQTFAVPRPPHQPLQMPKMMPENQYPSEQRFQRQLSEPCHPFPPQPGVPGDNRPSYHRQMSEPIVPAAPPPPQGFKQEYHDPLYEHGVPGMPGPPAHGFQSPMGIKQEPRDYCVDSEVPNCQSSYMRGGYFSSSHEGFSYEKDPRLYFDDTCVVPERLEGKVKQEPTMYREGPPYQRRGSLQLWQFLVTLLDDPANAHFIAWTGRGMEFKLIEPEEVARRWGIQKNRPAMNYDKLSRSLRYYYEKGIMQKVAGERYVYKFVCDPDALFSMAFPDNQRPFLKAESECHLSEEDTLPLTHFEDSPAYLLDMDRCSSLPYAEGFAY
# How it was run: as §1
# HSF1 = HSF1 (Homo sapiens, UniProt Q00613 1-529); conditions: protein: recombinant; tags: N-terminal GST; chain copies: 3; dsDNA, one strand shown
# HSF1, sequence (Q00613 whole entry): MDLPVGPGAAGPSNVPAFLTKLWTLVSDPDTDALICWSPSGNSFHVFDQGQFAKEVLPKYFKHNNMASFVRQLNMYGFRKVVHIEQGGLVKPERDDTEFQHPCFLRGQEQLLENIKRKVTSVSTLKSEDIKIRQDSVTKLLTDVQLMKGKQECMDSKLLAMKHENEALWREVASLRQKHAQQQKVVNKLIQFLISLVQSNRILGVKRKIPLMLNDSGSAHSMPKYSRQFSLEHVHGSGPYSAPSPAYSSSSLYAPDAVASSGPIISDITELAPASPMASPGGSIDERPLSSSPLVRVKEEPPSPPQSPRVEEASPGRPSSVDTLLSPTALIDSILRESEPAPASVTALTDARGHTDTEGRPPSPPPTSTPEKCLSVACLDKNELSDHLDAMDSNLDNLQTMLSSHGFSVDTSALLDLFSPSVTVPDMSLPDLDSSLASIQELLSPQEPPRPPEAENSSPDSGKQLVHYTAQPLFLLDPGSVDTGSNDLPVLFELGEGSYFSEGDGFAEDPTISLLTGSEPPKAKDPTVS
# How it was run: as §1
# SPIC = target: T8, SPIC (Homo sapiens, UniProt Q8N5J4 1-248); conditions: protein: recombinant; tags: N-terminal GST; dsDNA, one strand shown
# T8 sequence: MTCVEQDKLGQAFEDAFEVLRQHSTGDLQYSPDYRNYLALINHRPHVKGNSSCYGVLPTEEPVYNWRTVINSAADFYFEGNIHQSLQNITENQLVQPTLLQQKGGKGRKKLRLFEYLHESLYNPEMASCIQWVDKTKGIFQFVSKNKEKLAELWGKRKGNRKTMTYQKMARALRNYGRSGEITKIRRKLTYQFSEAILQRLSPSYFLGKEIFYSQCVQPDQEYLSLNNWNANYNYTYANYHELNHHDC
# How it was run: as §1
# ELF4 = ELF4 (Homo sapiens, UniProt Q99607 1-663); conditions: protein: recombinant; tags: N-terminal GST; dsDNA, one strand shown
# ELF4, sequence (Q99607 whole entry): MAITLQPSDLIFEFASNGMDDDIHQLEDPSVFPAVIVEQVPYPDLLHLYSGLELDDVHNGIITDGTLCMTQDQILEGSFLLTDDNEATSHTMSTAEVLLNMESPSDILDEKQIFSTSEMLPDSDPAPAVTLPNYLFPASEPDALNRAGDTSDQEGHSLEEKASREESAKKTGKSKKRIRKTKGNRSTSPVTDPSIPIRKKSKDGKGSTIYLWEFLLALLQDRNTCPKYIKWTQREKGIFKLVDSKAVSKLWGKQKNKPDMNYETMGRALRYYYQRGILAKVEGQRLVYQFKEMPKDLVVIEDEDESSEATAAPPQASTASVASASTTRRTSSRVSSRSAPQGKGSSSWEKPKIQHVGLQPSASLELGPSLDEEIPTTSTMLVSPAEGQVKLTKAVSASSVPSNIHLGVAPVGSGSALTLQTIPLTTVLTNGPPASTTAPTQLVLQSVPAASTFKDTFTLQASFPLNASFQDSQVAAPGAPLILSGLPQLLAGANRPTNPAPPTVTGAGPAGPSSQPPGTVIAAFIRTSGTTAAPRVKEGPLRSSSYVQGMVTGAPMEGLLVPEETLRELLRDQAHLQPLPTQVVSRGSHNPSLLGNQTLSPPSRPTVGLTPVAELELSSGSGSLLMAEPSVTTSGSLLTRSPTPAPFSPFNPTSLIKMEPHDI
# How it was run: as §1
# ELK4 = target: T9, ELK4 (Homo sapiens, UniProt P28324-2 1-405); conditions: protein: recombinant; tags: N-terminal GST; dsDNA, one strand shown
# T9 sequence: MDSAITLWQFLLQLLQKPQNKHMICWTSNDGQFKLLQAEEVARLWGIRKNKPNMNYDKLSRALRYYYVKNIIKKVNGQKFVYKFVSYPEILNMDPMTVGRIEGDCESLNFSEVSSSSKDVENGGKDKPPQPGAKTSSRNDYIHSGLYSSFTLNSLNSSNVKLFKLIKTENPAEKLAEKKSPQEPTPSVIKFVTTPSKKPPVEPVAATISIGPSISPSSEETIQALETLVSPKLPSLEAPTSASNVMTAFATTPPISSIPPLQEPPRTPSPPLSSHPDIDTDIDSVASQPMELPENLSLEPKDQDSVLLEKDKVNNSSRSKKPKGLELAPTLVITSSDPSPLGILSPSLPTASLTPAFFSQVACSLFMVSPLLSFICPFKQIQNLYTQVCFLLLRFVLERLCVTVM
# How it was run: as §1
# ETV2 = target: T10, ETV2 (Homo sapiens, UniProt O00321 1-342); conditions: protein: recombinant; tags: N-terminal GST; dsDNA, one strand shown
# T10 sequence: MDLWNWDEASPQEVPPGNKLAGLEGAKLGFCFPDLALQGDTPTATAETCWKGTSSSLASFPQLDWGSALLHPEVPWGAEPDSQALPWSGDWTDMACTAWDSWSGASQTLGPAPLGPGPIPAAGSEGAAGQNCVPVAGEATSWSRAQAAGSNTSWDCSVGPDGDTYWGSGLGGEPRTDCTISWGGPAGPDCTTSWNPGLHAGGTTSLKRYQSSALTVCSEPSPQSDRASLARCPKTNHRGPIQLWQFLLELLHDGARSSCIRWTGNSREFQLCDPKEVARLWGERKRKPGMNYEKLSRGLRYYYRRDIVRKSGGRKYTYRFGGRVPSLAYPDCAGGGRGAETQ
# How it was run: as §1
# ELF3 = target: T11, ELF3 (Homo sapiens, UniProt P78545 1-371); conditions: protein: recombinant; tags: N-terminal GST; dsDNA, one strand shown
# T11 sequence: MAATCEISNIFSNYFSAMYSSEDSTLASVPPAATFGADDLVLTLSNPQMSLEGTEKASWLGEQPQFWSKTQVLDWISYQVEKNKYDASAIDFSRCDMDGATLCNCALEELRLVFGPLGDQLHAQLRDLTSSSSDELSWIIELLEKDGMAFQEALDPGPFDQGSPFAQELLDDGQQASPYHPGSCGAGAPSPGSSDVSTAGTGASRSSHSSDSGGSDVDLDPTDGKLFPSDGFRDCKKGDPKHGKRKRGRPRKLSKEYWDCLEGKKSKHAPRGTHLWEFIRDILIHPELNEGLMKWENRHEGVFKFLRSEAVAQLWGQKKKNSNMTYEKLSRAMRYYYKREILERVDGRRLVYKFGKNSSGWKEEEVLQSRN
# How it was run: as §1
# CRX = CRX (Homo sapiens, UniProt O43186 1-299); conditions: protein: recombinant; tags: N-terminal GST; dsDNA, one strand shown
# CRX, sequence (O43186 whole entry): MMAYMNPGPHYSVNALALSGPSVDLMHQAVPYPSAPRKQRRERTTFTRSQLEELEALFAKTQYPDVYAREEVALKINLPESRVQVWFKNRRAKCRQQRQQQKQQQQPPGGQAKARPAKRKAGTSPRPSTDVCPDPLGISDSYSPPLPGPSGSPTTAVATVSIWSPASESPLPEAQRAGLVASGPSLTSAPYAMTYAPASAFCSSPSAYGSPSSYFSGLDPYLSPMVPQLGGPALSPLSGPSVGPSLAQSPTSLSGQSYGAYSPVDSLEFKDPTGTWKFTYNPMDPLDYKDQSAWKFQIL
# How it was run: as §1
# ETV1 = ETV1 (Homo sapiens, UniProt P50549 1-477); conditions: protein: recombinant; tags: N-terminal GST; dsDNA, one strand shown
# ETV1, sequence (P50549 whole entry): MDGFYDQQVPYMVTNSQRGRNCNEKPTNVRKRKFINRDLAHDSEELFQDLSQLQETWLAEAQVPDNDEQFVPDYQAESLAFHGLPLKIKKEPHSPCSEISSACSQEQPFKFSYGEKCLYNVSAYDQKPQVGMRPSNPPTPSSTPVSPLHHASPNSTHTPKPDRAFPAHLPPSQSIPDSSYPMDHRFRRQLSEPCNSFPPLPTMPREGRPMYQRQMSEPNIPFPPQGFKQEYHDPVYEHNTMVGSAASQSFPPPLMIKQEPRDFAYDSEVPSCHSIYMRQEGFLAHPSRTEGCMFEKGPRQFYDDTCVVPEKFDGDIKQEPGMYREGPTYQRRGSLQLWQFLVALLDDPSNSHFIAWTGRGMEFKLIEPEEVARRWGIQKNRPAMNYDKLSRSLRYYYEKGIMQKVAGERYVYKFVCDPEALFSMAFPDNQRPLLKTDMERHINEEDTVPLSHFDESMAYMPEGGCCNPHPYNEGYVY
# How it was run: as §1
sequence,measurement,setting,value
CTAACG,binding signal,FLI1,"1.22 fold enrichment (6-mer frequency, TF over GST control)"
same,binding signal,ELK1,"1.23 fold enrichment (6-mer frequency, TF over GST control)"
same,binding signal,GABPA,"1.09 fold enrichment (6-mer frequency, TF over GST control)"
same,binding signal,ERG,"1.21 fold enrichment (6-mer frequency, TF over GST control)"
same,binding signal,ELF1,"1.13 fold enrichment (6-mer frequency, TF over GST control)"
same,binding signal,EHF,"1.13 fold enrichment (6-mer frequency, TF over GST control)"
same,binding signal,SPI1,"1.26 fold enrichment (6-mer frequency, TF over GST control)"
same,binding signal,SPIB,"1.11 fold enrichment (6-mer frequency, TF over GST control)"
same,binding signal,ELK3,"1.19 fold enrichment (6-mer frequency, TF over GST control)"
same,binding signal,FEV,"1.19 fold enrichment (6-mer frequency, TF over GST control)"
same,binding signal,ETV5,"1.19 fold enrichment (6-mer frequency, TF over GST control)"
same,binding signal,HSF1,"1.09 fold enrichment (6-mer frequency, TF over GST control)"
same,binding signal,SPIC,"1.04 fold enrichment (6-mer frequency, TF over GST control)"
same,binding signal,ELF4,"1.17 fold enrichment (6-mer frequency, TF over GST control)"
same,binding signal,ELK4,"1.19 fold enrichment (6-mer frequency, TF over GST control)"
same,binding signal,ETV2,"1.01 fold enrichment (6-mer frequency, TF over GST control)"
same,binding signal,ELF3,"1.18 fold enrichment (6-mer frequency, TF over GST control)"
same,binding signal,CRX,"1.1 fold enrichment (6-mer frequency, TF over GST control)"
same,binding signal,ETV1,"1.11 fold enrichment (6-mer frequency, TF over GST control)"

# From publication PMC7862700, “An all-to-all approach to the identification of sequence-specific readers for epigenetic DNA modifications on cytosine”
